In PubChem BioAssay:
“And” between values parts separate entries of the source, which are not always exact repeats. Equal entries are not always repeated. The source made the active and inactive calls.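 Rule for the calls, unless noted: active = thallium flux through the channel raised or lowered by more than 3 SD from vehicle-only wells, actives on both sides; inactive = the rest.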

Columns and labels:
[1] = stimulators of nuclear beta-catenin in C2C12, primary screen, imaging, WNT3A-conditioned medium, mouse C2C12, NPC library (AID 1117326; in the data active = nuclear beta-catenin stimulation mostly above about 4.2%, no sharp cut-off; inactive = mostly below about 10%); settings: stronger effect = higher value
[2] = stimulators of insulin release from INS-1E, primary screen, cell-based, 5 mM glucose, NPC library (AID 1117329;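 active = compound raises insulin release from rat beta cells at 5 mM glucose, no numeric limit stated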); settings: rat INS-1E insulin secretion, at 10 µM, stronger effect = higher value
[3] = growth inhibition of GSK3B-pretreated HCT116 cells – cell-based, CellTiter-Glo, 0.2 to 20 µM (AID 1117336;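 active = compounds lowering colon cancer cell viability after pretreatment blocking the GSK3B kinase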); settings: HCT116 viability after GSK3B inhibitor, at 20 µM, stronger effect = higher value
[4] = inhibition of endothelial tube formation, primary screen, imaging, VEGF stimulated, CD31 staining, tube area, NPC library (AID 1117340;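 active = compound that reduces growth-factor-driven endothelial tube area in a mixed cell culture, no cutoff stated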); settings: VEGF-stimulated ADSC/ECFC co-culture, at 10 µM, stronger effect = higher value
[5] = glucagon-like peptide 1 release enhancers, primary assay, NCI-H716 cell line, NPC library (AID 1117341;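 active = compound raises GLP1 secretion from the human gut endocrine cells, with no numeric limit stated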); settings: NCI-H716 cells, at 10 µM, stronger effect = higher value
[6] = HCT116 colon cancer cell growth inhibition, primary screen, CellTiter-Glo luminescence, NPC library (AID 1117342;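 active = compounds that lower survival of HCT116 colon cancer cells in the luminescence readout, no numeric limit stated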); settings: at 20 µM (top of the series)
[7] = CellTiter-Glo luminescent readout of SW480 viability loss, NPC library primary (AID 1117343;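 active = compounds that lower viability of the colon cancer cells in the luminescence readout, with no numeric limit stated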); settings: CellTiter-Glo luminescence; at 20 µM (top of the series)
[8] = decreased DLD-1 cellular survival, CellTiter-Glo luminescent readout, NPC compound collection, primary HTS (AID 1117346;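 active = compounds that lower survival of DLD-1 colon cancer cells in the luminescence readout, no cutoff given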); settings: DLD-1 viability, CellTiter-Glo luminescence; at 20 µM (top of the series)
[9] = molecular target: 6-phosphogluconate dehydrogenase, decarboxylating (Homo sapiens) (UniProt P52209); test: 6PGD enzyme inhibitors, primary screen, biochemical, human, recombinant enzyme, NADPH absorbance (AID 1159550;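 active = at least 20% inhibition of 6-phosphogluconate dehydrogenase activity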); settings: recombinant 6PGD, NADPH absorbance 341 nm; at 10 µM; stronger effect = higher value
Chain of 6-phosphogluconate dehydrogenase, decarboxylating (Homo sapiens) (P52209 whole entry, looked up): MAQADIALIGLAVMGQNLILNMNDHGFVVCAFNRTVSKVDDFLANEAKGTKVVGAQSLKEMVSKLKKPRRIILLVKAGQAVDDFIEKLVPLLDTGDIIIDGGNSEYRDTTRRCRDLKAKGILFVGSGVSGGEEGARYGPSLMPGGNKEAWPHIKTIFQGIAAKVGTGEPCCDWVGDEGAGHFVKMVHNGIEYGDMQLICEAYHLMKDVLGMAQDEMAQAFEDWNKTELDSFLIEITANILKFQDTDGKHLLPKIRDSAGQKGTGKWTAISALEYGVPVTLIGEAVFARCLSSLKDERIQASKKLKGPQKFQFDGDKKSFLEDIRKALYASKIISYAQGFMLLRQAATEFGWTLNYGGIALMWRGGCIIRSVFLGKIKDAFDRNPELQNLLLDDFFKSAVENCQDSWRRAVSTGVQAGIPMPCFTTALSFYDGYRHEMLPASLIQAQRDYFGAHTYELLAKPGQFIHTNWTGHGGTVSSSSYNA

[10] = modulation of C. elegans fzo-1 (AID 1259413; call rule not given here;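 note: fzo-1 mutant C. elegans worms in liquid wells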); settings: C. elegans fzo-1 modulator screen, mean read-out; stronger effect = higher value
[11] = differential killing of epithelial or mesenchymal cells, primary screen, imaging, PC-3E GFP, TEM4-18 mCherry, co-culture (AID 1345086;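 active = compounds killing one labelled cell type while sparing the other, by normalised counts and ratio limits, not self-fluorescent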;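 for all read-outs here: cells exposed to compound for 72 h before imaging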;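 for red/green cell ratio (normalised): normalised mesenchymal count divided by normalised epithelial count so high means epithelial killing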); settings: imaging cell counts, at 1 µM; for red/green cell ratio (normalised): actives lie on both sides, counts scaled to control wells, 1 = unselective
[12] = survival rescue of mitochondrial mutant cells in low glucose, primary screen, MELAS cybrids, Rieske KO mouse fibroblasts, CellTiter-Glo (AID 1508586;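 active = mean z-score across replicates of 1.96 or higher in either the MELAS or the Rieske mutant cell line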;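 note: z relative to plate mean and SD of compound and empty wells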)
[13] = molecular target: NAD(+) hydrolase SARM1 (Homo sapiens) (UniProt Q6SZW1); test: SARM1 TIR NADase inhibitors, cell lysate, NAD-Glo luminescence (AID 1508614;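 active = compound whose remaining NAD level is above about 45 nM, limit read from the data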;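 note: higher remaining NAD means stronger inhibition of SARM1 NADase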); settings: SAM-TIR HEK293T lysate NADase, at 1 µM, stronger effect = higher value
Chain of NAD(+) hydrolase SARM1 (Homo sapiens) (Q6SZW1 whole entry, looked up, the tested form may be a part): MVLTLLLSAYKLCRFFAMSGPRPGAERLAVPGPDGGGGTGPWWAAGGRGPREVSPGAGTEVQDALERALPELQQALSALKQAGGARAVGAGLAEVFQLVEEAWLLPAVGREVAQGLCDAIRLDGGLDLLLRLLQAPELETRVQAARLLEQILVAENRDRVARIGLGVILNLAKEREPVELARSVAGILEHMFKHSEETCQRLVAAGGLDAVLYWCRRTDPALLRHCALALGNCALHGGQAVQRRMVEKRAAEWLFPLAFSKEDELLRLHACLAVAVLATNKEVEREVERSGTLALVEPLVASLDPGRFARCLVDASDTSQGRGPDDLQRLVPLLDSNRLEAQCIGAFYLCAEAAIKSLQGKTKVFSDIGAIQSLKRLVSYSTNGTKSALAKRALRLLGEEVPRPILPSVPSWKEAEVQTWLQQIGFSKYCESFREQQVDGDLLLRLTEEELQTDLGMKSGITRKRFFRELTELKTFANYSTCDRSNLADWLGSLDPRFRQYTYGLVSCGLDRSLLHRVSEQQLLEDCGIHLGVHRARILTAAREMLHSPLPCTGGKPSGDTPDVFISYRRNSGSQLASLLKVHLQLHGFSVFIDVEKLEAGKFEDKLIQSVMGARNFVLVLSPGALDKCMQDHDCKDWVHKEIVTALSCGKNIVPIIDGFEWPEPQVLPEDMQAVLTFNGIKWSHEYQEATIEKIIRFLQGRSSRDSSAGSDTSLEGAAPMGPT

[14] = molecular target: Mitogen-activated protein kinase 7 (Homo sapiens) (UniProt Q13164); test: ERK5 transactivation activators in reporter cells, primary screen, cell-based, HTS (AID 1508626;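 active = luciferase signal above three times the same-plate solvent-only control wells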;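 note: luciferase driven by Gal4-ERK5 fusion binding five Gal4 sites before minimal TATA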); settings: HeLa Gal4-ERK5 transactivation, 18 h, at 5 µM, stronger effect = higher value
Chain of Mitogen-activated protein kinase 7 (Homo sapiens) (Q13164 whole entry, looked up, the tested form may be a part): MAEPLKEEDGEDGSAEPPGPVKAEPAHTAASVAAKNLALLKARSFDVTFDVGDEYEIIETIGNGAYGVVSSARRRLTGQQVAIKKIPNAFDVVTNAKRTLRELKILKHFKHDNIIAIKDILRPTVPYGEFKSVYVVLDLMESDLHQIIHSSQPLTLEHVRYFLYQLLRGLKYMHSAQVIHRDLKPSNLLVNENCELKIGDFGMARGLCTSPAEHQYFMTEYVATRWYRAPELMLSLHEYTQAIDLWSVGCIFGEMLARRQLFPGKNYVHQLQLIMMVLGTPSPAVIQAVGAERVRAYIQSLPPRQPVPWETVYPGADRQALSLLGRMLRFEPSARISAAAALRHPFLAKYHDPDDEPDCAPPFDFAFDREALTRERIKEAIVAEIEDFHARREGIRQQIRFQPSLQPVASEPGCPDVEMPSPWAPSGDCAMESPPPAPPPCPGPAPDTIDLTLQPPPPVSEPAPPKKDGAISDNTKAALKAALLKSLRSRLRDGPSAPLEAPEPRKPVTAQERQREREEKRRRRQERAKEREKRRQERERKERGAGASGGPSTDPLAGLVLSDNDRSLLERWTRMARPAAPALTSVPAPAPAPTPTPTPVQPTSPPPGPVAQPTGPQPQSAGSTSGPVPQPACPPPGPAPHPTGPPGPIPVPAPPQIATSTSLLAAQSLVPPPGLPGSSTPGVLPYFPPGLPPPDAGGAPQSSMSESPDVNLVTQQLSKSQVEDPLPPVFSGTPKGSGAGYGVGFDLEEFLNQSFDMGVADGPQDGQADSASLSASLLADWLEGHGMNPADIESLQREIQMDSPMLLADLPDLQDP

F380Y = test: modulators of BK channel variants, profiling panel, selectivity assay, cell-based, U2OS BacMam, thallium flux, beta subunits (AID 1259406); settings: at 30 µM;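 note: initial slope of Thallos dye fluorescence rise after thallium is added; log ratio against the mean of 0.3% DMSO vehicle wells on the same plate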
F380Y/beta1 = test: as above; settings: at 30 µM
F380Y/beta2Delta = test: as above; settings: at 30 µM
[15] = measured here: epithelial PC-3E GFP cell survival
[16] = measured here: mesenchymal TEM4-18 mCherry cell survival
[17] = MELAS cybrid survival, CellTiter-Glo 48 h, stronger effect = higher value
[18] = Rieske KO mouse fibroblast survival, CellTiter-Glo 72 h

Cc1noc(NS(=O)(=O)c2ccc(N)cc2)c1C
-0.11 and -0.107: z-score [12, 18]
inactive: nuclear beta-catenin stimulation ([1]; at 10 µM) 0.8% | insulin secretion stimulation [2] -1.5% | viability decrease [3] -14.5% | tube area decrease [4] 8.7% | GLP1 secretion stimulation [5] 0.1% | inhibition of viability [6] 0.13% | viability decrease (inhibition) [7] -27% | viability decrease (inhibition) [8] -5.7% | inhibition [9] -15.2% | mean signal [10] 256 | red/green cell ratio (normalised) [11] 1.68 | z-score [12, 17] -0.0643 and 0.19 | remaining NAD [13] 10 nM | luciferase signal [14] 100 AU | log fold change Tl+ flux (F380Y) 0.00425 | log fold change Tl+ flux (F380Y/beta1) -0.0556 | log fold change Tl+ flux (F380Y/beta2Delta) 0.028
0.7%: nuclear beta-catenin stimulation ([1]; stimulation, at 2 µM)
0.73: normalised cell number [11, 15]
1.22: normalised cell number [11, 16]

CC[C@H](C)C(=O)O[C@H]1C[C@@H](C)C=C2C=C[C@H](C)[C@H](CC[C@@H]3C[C@@H](O)CC(=O)O3)[C@H]21
2.23 and -0.0427: z-score [12, 18]
4.2%: nuclear beta-catenin stimulation ([1]; stimulation, at 2 µM)
inactive: nuclear beta-catenin stimulation ([1]; at 10 µM) 13.1% | insulin secretion stimulation [2] 6.6% | viability decrease (inhibition) [8] 36.2% | inhibition [9] -1.21% | mean signal [10] 253 | red/green cell ratio (normalised) [11] 0.98 | remaining NAD [13] 10 nM | luciferase signal [14] 60 AU | log fold change Tl+ flux (F380Y/beta1) 0.00194
1.37: normalised cell number [11, 16]
1.39: normalised cell number [11, 15]
-0.236 and -1.19 (inactive): z-score [12, 17]
active: viability decrease [3] 69.3% | tube area decrease [4] 95.5% | GLP1 secretion stimulation [5] 25% | inhibition of viability [6] 56.9% | viability decrease (inhibition) [7] 87% | log fold change Tl+ flux (F380Y) 0.184 | log fold change Tl+ flux (F380Y/beta2Delta) 0.0899

Oc1ccc(/C=C/c2cc(O)cc(O)c2)cc1
2.2%: nuclear beta-catenin stimulation ([1]; stimulation, at 2 µM)
active: tube area decrease [4] 56.1% | inhibition of viability [6] 65% | viability decrease (inhibition) [7] 75.5% | log fold change Tl+ flux (F380Y/beta1) 0.199 | log fold change Tl+ flux (F380Y/beta2Delta) 0.155
0.97: normalised cell number [11, 15]
inactive: nuclear beta-catenin stimulation ([1]; at 10 µM) 2.4% | insulin secretion stimulation [2] 0.1% | viability decrease [3] 19% | GLP1 secretion stimulation [5] 2.9% | viability decrease (inhibition) [8] 35.3% | inhibition [9] 0.743% | mean signal [10] 256 | red/green cell ratio (normalised) [11] 1.06 | luciferase signal [14] 84 AU | log fold change Tl+ flux (F380Y) 0.101
1.04: normalised cell number [11, 16]

CC(C)NCC(O)c1ccc(O)c(O)c1 (centres undefined)
inactive: nuclear beta-catenin stimulation ([1]; at 10 µM) -0.3% | insulin secretion stimulation [2] 1.4% | tube area decrease [4] -8.1% | GLP1 secretion stimulation [5] 6.8% | inhibition of viability [6] 33.2% | viability decrease (inhibition) [7] 28.5% | viability decrease (inhibition) [8] 23.6% | inhibition [9] -1.67% | mean signal [10] 227 | red/green cell ratio (normalised) [11] 1.26 | z-score [12, 17] -0.378 and -0.294 | remaining NAD [13] 10 nM | luciferase signal [14] 60 AU | log fold change Tl+ flux (F380Y) 0.0351 | log fold change Tl+ flux (F380Y/beta1) 0.0171 | log fold change Tl+ flux (F380Y/beta2Delta) 0.061
0.858 and -1.25: z-score [12, 18]
1.07: normalised cell number [11, 15]
active: viability decrease [3] 54.1%
1.35: normalised cell number [11, 16]
1.9%: nuclear beta-catenin stimulation ([1]; stimulation, at 2 µM)

Cc1coc2ccccc2c1=O
inactive: nuclear beta-catenin stimulation ([1]; at 10 µM) 1.5% | insulin secretion stimulation [2] -2.4% | viability decrease [3] 2.8% | tube area decrease [4] 13.7% | GLP1 secretion stimulation [5] 3.1% | inhibition of viability [6] -12.2% | viability decrease (inhibition) [7] 24.7% | viability decrease (inhibition) [8] -7.5% | inhibition [9] 1.24%
2.3%: nuclear beta-catenin stimulation ([1]; stimulation, at 2 µM)

NC12CC3CC(CC(C3)C1)C2
0.95: normalised cell number [11, 15]
active: viability decrease (inhibition) [7] 56.6%
-0.543 and 0.116 and -0.0986: z-score [12, 18]
1.32: normalised cell number [11, 16]
inactive: nuclear beta-catenin stimulation ([1]; at 10 µM) 2.1% | insulin secretion stimulation [2] 2.4% | viability decrease [3] 7.6% | tube area decrease [4] 3.9% | GLP1 secretion stimulation [5] 6.5% | inhibition of viability [6] 30.7% | viability decrease (inhibition) [8] 14.6% | inhibition [9] -14.3% | mean signal [10] 230 | red/green cell ratio (normalised) [11] 1.38 | z-score [12, 17] -0.372 and -0.42 and -0.564 | remaining NAD [13] 10 nM | luciferase signal [14] 44 AU | log fold change Tl+ flux (F380Y) -0.0507 | log fold change Tl+ flux (F380Y/beta1) 0.00169 | log fold change Tl+ flux (F380Y/beta2Delta) 0.0403
1.9%: nuclear beta-catenin stimulation ([1]; stimulation, at 2 µM)

CCC1(c2ccccc2)C(=O)NCNC1=O
1.02: normalised cell number [11, 15]
inactive: nuclear beta-catenin stimulation ([1]; at 10 µM) 0.6% | insulin secretion stimulation [2] -2.2% | viability decrease [3] -8.45% | tube area decrease [4] 12.9% | GLP1 secretion stimulation [5] -2% | inhibition of viability [6] 1% | viability decrease (inhibition) [7] -8.1% | viability decrease (inhibition) [8] -8.9% | inhibition [9] 14.9% | mean signal [10] 235 | red/green cell ratio (normalised) [11] 1.02 | z-score [12, 17] -0.279 and 0.626 | remaining NAD [13] 10 nM | luciferase signal [14] 60 AU | log fold change Tl+ flux (F380Y) -0.0227 | log fold change Tl+ flux (F380Y/beta1) 0.00204 | log fold change Tl+ flux (F380Y/beta2Delta) -0.0144
1.4%: nuclear beta-catenin stimulation ([1]; stimulation, at 2 µM)
0.595 and -0.386: z-score [12, 18]
1.05: normalised cell number [11, 16]

c1ccc(CC2=NCCN2)cc1
-0.183 and 0.131: z-score [12, 18]
1%: nuclear beta-catenin stimulation ([1]; stimulation, at 2 µM)
0.88: normalised cell number [11, 15]
1.04: normalised cell number [11, 16]
inactive: nuclear beta-catenin stimulation ([1]; at 10 µM) 0.4% | insulin secretion stimulation [2] -1% | viability decrease [3] -3.85% | tube area decrease [4] -0.5% | GLP1 secretion stimulation [5] 1.9% | inhibition of viability [6] -10.6% | viability decrease (inhibition) [7] 15.1% | viability decrease (inhibition) [8] 5.35% | inhibition [9] -8.93% | mean signal [10] 271 | red/green cell ratio (normalised) [11] 1.19 | z-score [12, 17] -0.147 and 0.373 | remaining NAD [13] 10 nM | luciferase signal [14] 44 AU | log fold change Tl+ flux (F380Y) 0.00977 | log fold change Tl+ flux (F380Y/beta1) 0.0105 | log fold change Tl+ flux (F380Y/beta2Delta) -0.0174
